VDR inh: vitamin D3 receptor (human) inhibition; P11473; VDR-SRC2-3 peptide fluorescence polarization, 2 h; Potency, µM, inactives show max response, negative = inhibition, hits mostly inhibitors; 0.93% of 400,000 active; also: % is scaled to controls: 0 for no effect and ±100 for the full control effect
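Fluorescence polarization assay measuring small-molecule disruption of VDR binding to the coregulator peptide SRC2-3. Compounds were pin-transferred (23 nl) into the reagent mix and incubated 2 h at room temperature before reading.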
JMJD2A Tudor: inhibitors of human JMJD2A Tudor domain. O75164. AlphaScreen JMJD2A-Tudor / H3K4me3 peptide binding. Potency, µM (series often up to 114 µM), for the others: at the highest dose activity change, negative = inhibition, usual class: inhibitors. 4.4% of 390,000 active. AID 504339; also: % is scaled to controls: 0 for no effect and ±100 for the full control effect; nearly all actives have a fitted effect of over 50% in size
PLK1 PBD block: blocks phosphopeptide binding to human PLK1 polo-box domain; Plk1 PBD binding of FITC phosphopeptide, fluorescence polarization; P53350; 2.8% of 360,000 active; Potency, µM, for inactives: max response, negative = inhibition, hits mostly inhibitors; also: series mostly up to about 57 µM; % is scaled to controls: 0 for no effect and ±100 for the full control effect; nearly all actives have a fitted effect of over 65% in size
HP1b binding inh: inhibitors of HP1-beta chromodomain binding to methylated histone tails | 0.56% of 390,000 active | AID 540317 | Potency, µM (highest dose often 114 µM), inactives show at the top dose activity change, negative = inhibition, hits mostly inhibitors | P83916 | AlphaScreen HP1-beta / biotin-H3K9me3 peptide binding; also: nearly all actives have a fitted effect of over 70% in size
Target sequence (P83916 whole entry, looked up): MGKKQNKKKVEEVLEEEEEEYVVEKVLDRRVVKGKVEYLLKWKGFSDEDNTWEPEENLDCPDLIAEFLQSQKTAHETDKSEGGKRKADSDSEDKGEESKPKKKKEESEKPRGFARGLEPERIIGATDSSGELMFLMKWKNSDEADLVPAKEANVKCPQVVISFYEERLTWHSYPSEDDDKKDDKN
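AlphaScreen: HP1-beta (50 nM) preformed 30 min with biotin-H3(1-18)K9me3 peptide (50 nM) in PBS pH 7.4, 0.01% Tween-20. Compound added for 30 min at RT, then streptavidin donor/nickel chelate acceptor beads (10 ug/mL) for 30 min.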
G9a block: inhibitors of human histone lysine methyltransferase G9a; Q96KQ7; G9a H3K9 monomethylation, AlphaScreen, 2 h; Potency, µM (titrated, usually from 102 µM), inactives show top-dose activity, negative = inhibition, actives largely listed as inhibitors; 8.8% of 350,000 active; AID 504332; also: % is scaled to controls: 0 for no effect and ±100 for the full control effect; nearly all actives have a fitted effect of over 75% in size
Target sequence (Q96KQ7 913-1193 limits assumed): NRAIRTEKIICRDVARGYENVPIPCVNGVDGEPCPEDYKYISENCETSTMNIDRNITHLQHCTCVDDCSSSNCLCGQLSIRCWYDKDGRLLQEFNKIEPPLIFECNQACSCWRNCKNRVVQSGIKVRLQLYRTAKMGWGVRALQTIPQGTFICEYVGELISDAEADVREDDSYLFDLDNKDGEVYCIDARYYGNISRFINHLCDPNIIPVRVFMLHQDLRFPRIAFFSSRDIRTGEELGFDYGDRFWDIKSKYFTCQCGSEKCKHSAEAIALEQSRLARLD
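Signal arises when biotinylated H3K9 peptide, once monomethylated, bridges streptavidin donor and antibody-captured acceptor beads. Enzyme at 20 nM was preincubated 15 min with test compounds; peptide 500 nM and SAM 20 uM then reacted for 2 h.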
BAZ2B block: blocks human BAZ2B; Q9UIF8; AlphaScreen BAZ2B-H3K14Ac peptide displacement; Potency, µM (highest dose often 114 µM), for the others: at the highest dose activity change, negative = inhibition, usual class: inhibitors; 4.4% of 360,000 active; also: % is scaled to controls: 0 for no effect and ±100 for the full control effect; nearly all actives have a fitted effect of over 60% in size
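AlphaScreen displacement: compounds (up to 110uM) incubated 30 min at room temperature with a preformed 50 nM BAZ2B/50 nM biotinylated H3K14Ac peptide complex in PBS pH 7.4 with Tween-20. Donor and acceptor beads at 10 ug/mL final added, 20 min light-protected before reading.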
* marks the source's active call; other numbers are inactive results; u = inconclusive; x = no result shown; [ ] = another dose, or the depositor's remark. In the library only some 11% were active in any assay of this set; here they are far more common. Calls follow the shape of the dose curve; as a rule, active = well fitted curve in the direction sought with a large enough effect; inconclusive = small, poorly fitted or top-dose-only effect, or another doubt; inactive = no such curve, though single readings can be large; an effect the other way counts as inactive or inconclusive. Potency is read from the fitted curve at half-maximal effect.

SMILES	VDR inh	JMJD2A Tudor	PLK1 PBD block	HP1b binding inh	G9a block	BAZ2B block
CCn1cc(Cl)c(C(=O)Nc2cccc(C(F)(F)F)c2)n1	-9.8%	50.1µM*	u	22.3%	51.5%	30.9%
O=C(O)CC1c2ccccc2CCN1S(=O)(=O)c1ccccc1 (stereo not drawn)	6.9%	4.1%	-1.6%	21.6%	x	x
CCCCNC(=S)NCCN1CCCCC1	0.2%	1.58µM*	-5.5%	u	2µM*	4.1%
CSc1nc(-c2ccccc2)c(C#N)c(=O)[nH]1	-23.8%	3.7%[11.4 µM]	26.7µM*	-18.0%	-33.3%	-13.2%
NC(=O)[C@@H]1CCCCNc2c(I)cc([N+](=O)[O-])cc2C(=O)N[C@@H](CCC(=O)O)C(=O)N[C@@H](CO)C(=O)N1	-28.9%	-28.4%	-15.7%	26.1%	39.8µM*	-34.3%
CCOC(=O)C1C(=O)CC(C)(O)C(C(=O)OCC)C1c1ccco1 (stereo not drawn)	-21.0%	-19.1%[11.4 µM]	3.36µM*	-17.4%	-34.2%[12.7 µM]	9.2%
CN(CC(=O)NC(=O)NC1CCCCC1)CC(=O)Nc1ccc(Cl)cc1	2.2%	-6.5%	3.1%	31.8%	u	7.3%
Cc1cccc(NC(=O)CCc2nc3sc4c(c3c(=O)[nH]2)CCCC4)c1	11.1%	-6.2%	-2.7%	37.3%	2.2%[59 µM]	0.2%
Cc1nc2[nH]c(=S)[nH]c2c(=O)[nH]1	-3.0%	20µM*	-0.9%	-8.8%	x	x
COc1ccc(N2CCN(C(=O)/C=C/c3ccco3)CC2)cc1	-12.1%	-25.5%	-6.8%	18.1%	31.6µM*	-29.8%
O=c1ccsc2ccccc12	-6.6%	-0.7%	-9.6%	14.4%	x	x
CSCCC(NC(=O)c1cc([N+](=O)[O-])ccc1Cl)C(=O)O (stereo not drawn)	14.6%	-7.8%[57.1 µM]	-6.5%	47.3%	79.4µM*	12.9%
O=C(CCc1cn(Cc2ccccc2Cl)c2ccccc12)NC1CCCCC1	3.0%	-4.8%	x	28.5%	-34.3%[59 µM]	-8.5%
CC1=C(C(N)=O)C(c2ccncc2)n2nc(-c3ccccc3Cl)nc2N1 (stereo not drawn)	8.7%	-5.6%	29.9µM*	1.8%	-10.8%	9.1%
CCCCCSc1nnc2c(n1)OC(c1cccn1C)N(C(C)=O)c1ccccc1-2 (stereo not drawn)	0.6%	28.2µM*	-3.1%	u	u	u
COc1ccccc1NS(=O)(=O)c1cccc(C(=O)N2CCCCCCC2)c1	-12.3%	-3.6%	-2.9%	26.5%	1.6%[0.501 µM]	2.5%
CC(C)N1CC(=O)N2CSCC2C1=O (stereo not drawn)	x	x	-6.7%	x	x	x
COc1ccc(NS(=O)(=O)c2ccc(NC(C)=O)cc2)c(OC)c1	u	u	23.8µM*	-15.6%	-9.0%	-0.3%
CCOC(=O)C1=C(CS(=O)(=O)c2ccc(OC)c(Cl)c2)NC(=O)NC1c1cccc(OC)c1 (stereo not drawn)	u	-16.7%	x	17.5%	-8.7%[59 µM]	u
CCCN(CCC)CCCNC(=O)C1CCCN(Cc2nc(-c3ccc(Cl)cc3)oc2C)C1 (stereo not drawn)	-14.9%	-10.4%	x	13.9%	-32.6%[59 µM]	-7.8%
COc1ccc(O)c(C(=O)c2cc(C(=O)NCCc3ccccc3)c(=O)n(CCc3ccccc3)c2)c1	u	u	-11.0%	u	8.91µM*	u
O=C(CSC1=NS(=O)(=O)c2cc(F)ccc2N1)NCc1ccc(F)cc1	-0.6%	-2.1%	-6.5%	25.3%	3.3%	5.4%
COc1ccccc1NS(=O)(=O)c1cc(NC(=O)c2cnccn2)ccc1N1CCOCC1	0.6%	-13.7%	-5.7%	46.7%	x	-14.7%
Cn1c(=S)c2[nH]c(SCCN3CCCC3)nc2n(C)c1=O	u	u	-28.3%	7.3%	-142.1%[59 µM]	u
